Inconclusive results are not listed. The source made the active and inactive calls. How the source made its calls: active means hit-call score of the fitted dose curve at least 0.9, where 1 is the maximum; inconclusive means response in the unintended direction; inactive means score below 0.9.
target: human Histamine 1 Receptor (H1), HRH1 (gene 3269) (UniProt P35367); test: NVS_GPCR_hH1: NovaScreen (NVS) G Protein-Coupled Receptor Assay for human Histamine 1 Receptor (H1) (AID 2283268)
Method in brief: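 Cell-free radioligand displacement at human H1 receptor, 1 h, filter scintillation counting; primary screen 25 uM in duplicate, hits in concentration series; loss of binding fitted vs DMSO.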

Chain of human Histamine 1 Receptor (H1), HRH1 (gene 3269) (P35367 whole entry, looked up): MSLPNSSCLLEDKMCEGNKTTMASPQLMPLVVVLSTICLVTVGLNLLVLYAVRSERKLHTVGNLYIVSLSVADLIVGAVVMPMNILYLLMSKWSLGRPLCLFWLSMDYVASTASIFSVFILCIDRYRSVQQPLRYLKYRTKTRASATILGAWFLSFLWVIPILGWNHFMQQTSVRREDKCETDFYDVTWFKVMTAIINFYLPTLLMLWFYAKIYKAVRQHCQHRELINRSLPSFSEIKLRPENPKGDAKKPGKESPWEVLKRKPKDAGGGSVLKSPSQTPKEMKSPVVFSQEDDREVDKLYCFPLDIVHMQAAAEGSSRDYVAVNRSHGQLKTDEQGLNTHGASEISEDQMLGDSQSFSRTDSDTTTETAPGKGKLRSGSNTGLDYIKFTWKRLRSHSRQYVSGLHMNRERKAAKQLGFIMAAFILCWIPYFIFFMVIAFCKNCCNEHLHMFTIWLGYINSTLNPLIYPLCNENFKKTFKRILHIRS

SMILES	outcome	AC50
CCCCCCCCN(C)C	inactive	
CCn1nc(C)c2c1C(=O)NCC(c1ccc(O)cc1)=N2	inactive	
c1ccc2cc3ccccc3cc2c1	inactive	
c1ccc(C(O[C@@H]2CCCN(CCc3ccc4c(c3)OCO4)C2)c2ccccc2)cc1		5.62 µM (active)
CCCCCCCCCCCCCCCCOS(=O)(=O)O		18.1 µM (active)

target: D(1A) dopamine receptor (Homo sapiens) (UniProt P21728); test: NVS_GPCR_hDRD1: NovaScreen (NVS) G Protein-Coupled Receptor Assay for human Dopamine Receptor D1 (DRD1) (AID 2283269)
Sequence (P21728 whole entry, looked up): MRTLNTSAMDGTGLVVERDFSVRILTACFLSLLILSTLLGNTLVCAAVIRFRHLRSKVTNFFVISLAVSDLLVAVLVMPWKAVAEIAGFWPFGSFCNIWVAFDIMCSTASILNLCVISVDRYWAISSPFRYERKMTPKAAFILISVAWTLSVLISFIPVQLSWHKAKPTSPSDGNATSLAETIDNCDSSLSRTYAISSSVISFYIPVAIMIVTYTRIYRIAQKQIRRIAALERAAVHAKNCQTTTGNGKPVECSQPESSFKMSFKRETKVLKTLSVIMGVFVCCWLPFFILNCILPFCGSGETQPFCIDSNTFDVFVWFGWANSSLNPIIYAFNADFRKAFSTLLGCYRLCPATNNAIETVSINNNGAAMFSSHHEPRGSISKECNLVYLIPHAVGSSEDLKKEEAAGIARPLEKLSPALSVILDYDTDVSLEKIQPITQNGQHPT
Method in brief: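 HEK293-derived receptor preparation; radioligand competitive displacement; 1 h; filtration + scintillation counting. DMSO = negative control/baseline. Primary: 25 uM, duplicate; secondary: concentration–response for actives.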

SMILES	AC50	outcome
C=CCc1cc(S(=O)(=O)c2ccc(O)c(CC=C)c2)ccc1O	9.78 µM (active)	
CCCCCCCCCC		inactive
CCCCCCCC/C=C\CCCCCCCC(=O)OC[C@@H](O)[C@H]1OC[C@H](O)[C@H]1O	34.5 µM (active)	
CCn1nc(C)c2c1C(=O)NCC(c1ccc(O)cc1)=N2		inactive
O=c1[nH]cnc2c1ncn2[C@H]1CC[C@@H](CO)O1		inactive
c1ccc(C(O[C@@H]2CCCN(CCc3ccc4c(c3)OCO4)C2)c2ccccc2)cc1	4.11 µM (active)	
CCCCCCCCCCCCCCCCOS(=O)(=O)O	4.49 µM (active)	
COc1cc(C(C)C)c2c(c1)S(=O)(=O)N(COc1cc(=O)n3cccc(OCCN4CCCCC4)c3n1)C2=O	6.25 µM (active)	
O=S(=O)(O)c1ccc(N=Nc2c(O)ccc3cc(S(=O)(=O)O)ccc23)cc1	38.4 µM (active)	

target: Muscarinic acetylcholine receptor M1 (Homo sapiens) (UniProt P11229); test: NVS_GPCR_hM1: NovaScreen (NVS) G Protein-Coupled Receptor Assay for human Muscarinic, M1 Receptor (AID 2283270)
Sequence (P11229 whole entry, looked up): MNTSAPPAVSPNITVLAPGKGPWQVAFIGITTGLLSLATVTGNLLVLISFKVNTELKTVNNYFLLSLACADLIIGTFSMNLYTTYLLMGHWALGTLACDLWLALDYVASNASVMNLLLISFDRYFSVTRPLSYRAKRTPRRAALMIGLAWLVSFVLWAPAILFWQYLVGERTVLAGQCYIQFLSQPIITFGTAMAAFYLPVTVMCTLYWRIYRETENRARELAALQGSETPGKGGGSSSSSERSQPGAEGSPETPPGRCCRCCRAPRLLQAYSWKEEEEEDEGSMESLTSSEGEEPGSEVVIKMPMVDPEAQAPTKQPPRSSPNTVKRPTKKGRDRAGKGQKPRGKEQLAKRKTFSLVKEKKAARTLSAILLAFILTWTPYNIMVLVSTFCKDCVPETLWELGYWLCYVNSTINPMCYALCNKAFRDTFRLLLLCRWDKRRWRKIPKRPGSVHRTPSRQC
Method in brief: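 Cell-free radioligand displacement using membrane protein extracted from CHO cells, read by filter-based scintillation counting 1 h after dosing. Loss of bound signal fitted versus DMSO; primary screen single concentration 25 uM in duplicate, actives followed by concentration series.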

SMILES	outcome	AC50
CCn1nc(C)c2c1C(=O)NCC(c1ccc(O)cc1)=N2	inactive	
Cc1nccn1-c1ccc(Sc2cccc(C3(C(N)=O)CCOCC3)c2)cc1		7.4 µM (active)
c1ccc(C(O[C@@H]2CCCN(CCc3ccc4c(c3)OCO4)C2)c2ccccc2)cc1		0.031 µM (active)
COc1cc(C(C)C)c2c(c1)S(=O)(=O)N(COc1cc(=O)n3cccc(OCCN4CCCCC4)c3n1)C2=O		2 µM (active)

target: human Leukotriene B4 Receptor 1 (LTB4-BLT1), LTB4R (gene 1241) (UniProt Q15722); test: NVS_GPCR_hLTB4_BLT1: NovaScreen (NVS) G Protein-Coupled Receptor Assay for human Leukotriene B4 Receptor 1 (LTB4-BLT1) (AID 2283271)
Sequence (Q15722 whole entry, looked up): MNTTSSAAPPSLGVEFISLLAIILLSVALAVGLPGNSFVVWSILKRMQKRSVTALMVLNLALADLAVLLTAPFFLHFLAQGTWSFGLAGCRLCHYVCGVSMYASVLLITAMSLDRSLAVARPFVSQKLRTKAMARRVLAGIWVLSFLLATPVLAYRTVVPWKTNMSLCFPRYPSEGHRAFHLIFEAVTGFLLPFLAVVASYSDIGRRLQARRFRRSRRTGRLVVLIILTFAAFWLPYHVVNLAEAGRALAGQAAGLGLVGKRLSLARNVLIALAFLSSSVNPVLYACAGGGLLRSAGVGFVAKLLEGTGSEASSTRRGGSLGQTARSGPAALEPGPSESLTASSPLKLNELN
Method in brief: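 Radioligand displacement binding on receptor extracted from human neutrophils, cell-free, 1 h after dosing; filter-based scintillation counting. Primary screen in duplicate at 25 uM, actives retested in concentration-response up to 50 uM; loss of signal versus DMSO.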

SMILES	outcome
CCCCCCCC1CCC(=O)O1 (stereo unspecified)	inactive
OCC(CO)(CO)CO	inactive
NC(N)=O	inactive

target: Muscarinic acetylcholine receptor M3 (Homo sapiens) (UniProt P20309); test: NVS_GPCR_hM3: NovaScreen (NVS) G Protein-Coupled Receptor Assay for human Muscarinic, M3 Receptor (AID 2283272)
Sequence (P20309 whole entry, looked up): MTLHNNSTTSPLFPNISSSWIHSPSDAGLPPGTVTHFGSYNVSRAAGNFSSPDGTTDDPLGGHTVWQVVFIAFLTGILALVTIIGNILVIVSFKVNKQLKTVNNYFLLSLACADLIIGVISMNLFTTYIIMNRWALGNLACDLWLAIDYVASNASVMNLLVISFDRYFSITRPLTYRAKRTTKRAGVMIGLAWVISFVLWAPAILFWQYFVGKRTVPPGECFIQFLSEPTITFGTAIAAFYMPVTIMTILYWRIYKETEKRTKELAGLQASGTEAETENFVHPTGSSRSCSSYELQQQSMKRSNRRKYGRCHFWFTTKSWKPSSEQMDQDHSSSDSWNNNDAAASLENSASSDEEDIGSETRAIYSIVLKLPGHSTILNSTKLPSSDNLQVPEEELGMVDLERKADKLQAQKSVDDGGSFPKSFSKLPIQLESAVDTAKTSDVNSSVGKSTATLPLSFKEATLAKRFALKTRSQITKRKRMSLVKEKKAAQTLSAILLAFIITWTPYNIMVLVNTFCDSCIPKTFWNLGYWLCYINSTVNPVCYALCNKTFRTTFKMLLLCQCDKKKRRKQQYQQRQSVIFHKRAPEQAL
Method in brief: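 Radioligand displacement binding on human M3 receptor in CHO-derived membranes, 1 h incubation, filter-based scintillation counting. Primary screen in duplicate at 25 uM; actives followed up in concentration series; loss of signal versus DMSO.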

SMILES	outcome	AC50
Cc1nccn1-c1ccc(Sc2cccc(C3(C(N)=O)CCOCC3)c2)cc1	inactive	
c1ccc(C(O[C@@H]2CCCN(CCc3ccc4c(c3)OCO4)C2)c2ccccc2)cc1		0.0184 µM (active)
CCCCCCCCCCCCCCCCOS(=O)(=O)O		8.33 µM (active)
COc1cc(C(C)C)c2c(c1)S(=O)(=O)N(COc1cc(=O)n3cccc(OCCN4CCCCC4)c3n1)C2=O		8.91 µM (active)
O=S(=O)(O)c1ccc(N=Nc2c(O)ccc3cc(S(=O)(=O)O)ccc23)cc1	inactive	

From PubChem BioAssay (EPA / NIEHS)
